Reference: PubChem BioAssay AID589 (National Center for Advancing Translational Sciences (NCATS), 2007)
About 6,200 (11%) of roughly 59,000 compounds were called active. About 9% were inconclusive and are not listed. Rule as the data show it: active = max dye-equivalent concentration above about 10 nM; inconclusive = mostly about 1.1 nM to 9.6 nM; inactive = weaker than that. What follows is part of a selection rich in actives, with near analogues and random picks from the rest.

Test: qHTS Assay for Spectroscopic Profiling in 4-MU Spectral Region
Conditions: compound autofluorescence, 340/450 nm, 4-MU equivalents; hits give high values
Method in brief: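 Intrinsic fluorescence at 340/450 nm (ex/em) was read after 15 min at room temperature in pH 8.0, 100 mM Tris. Each compound concentration expressed as 4-MU-equivalent concentration from a six-point 4-MU standard series on each plate.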

| SMILES | max dye-equivalent concentration |
| --- | --- |
| CCCn1c(SCC(=O)N2CCc3ccccc32)nnc1-c1ccncc1 | inactive |
| CCOC(=O)c1c(C(C#N)C#N)cc(C)nc1C | inactive |
| O=C1C2(c3ccccc3)CN(CCCO)CC1(c1ccccc1)CN(CCCO)C2 | inactive |
| O=C(c1ccco1)N1CCC[C@@]2(CCN(c3ccccc3)C2)C1 | inactive |
| Cc1ccc2c(c1)c1ncnc(N3CCc4ccccc4C3)c1n2C | 140 nM (active) |
| O=C(NC1(C(F)(F)F)N=C2SCCN2C1=O)c1ccco1 (configuration not stated) | inactive |
| Cc1ccc2c(c1)sc1ncc(NC(=O)c3ccccc3)c(=O)n12 | 55 nM (active) |
| O=S(=O)(/C=C/c1ccccc1)NCCc1ccccn1 | inactive |
| Cc1cc(C)n(C(=O)c2ccc(S(=O)(=O)N3CCCC3)cc2)n1 | inactive |
| CCCCN(C)Cc1c(C)[nH]c2ccc(Cl)cc2c1=O | inactive |
| Cc1cccc(-c2noc(-c3ccc(F)cc3)n2)c1 | inactive |
| CCOC(=O)c1cc2ccccc2nc1C | inactive |
| CN(c1nc2ccccc2n2c(-c3ccco3)nnc12)S(=O)(=O)c1ccccc1 | 39 nM (active) |
| O=C(c1cnccn1)N1CCC2(CCCN(Cc3ccccc3)C2)CC1 | inactive |
| c1ccc2c(Nc3ccncc3)nc(-c3ccc4c(c3)OCO4)nc2c1 | 19 nM (active) |
| CCc1nc(Nc2ccc3nccnc3c2)c2oc3ccccc3c2n1 | 55 nM (active) |
| COc1ccccc1C(=O)Oc1ccc(N2C(=O)CCC2=O)cc1 | inactive |
| CO[C@@H]1/C=C\O[C@]2(C)Oc3c(C)c(O)c4c(O)c(c(CN(C)C)c(O)c4c3C2=O)NC(=O)/C(C)=C\C=C[C@@H](C)[C@@H](O)[C@H](C)[C@@H](O)[C@H](C)[C@H](OC(C)=O)[C@@H]1C | inactive |
| N#Cc1cccc(NC(=O)CCC2CCCC2)c1 | inactive |
| O=C1c2ccccc2C(=O)N1c1ccccc1S(=O)C(F)(F)F (configuration not stated) | inactive |
| CCCn1c(=O)c2[nH]c(-c3ccc(OCC(=O)NCCN)cc3)nc2n(CCC)c1=O | inactive |
| CCCCn1nnnc1NCc1cc(OC)c(OC)c(OC)c1 | inactive |
| CCC(=O)Nc1ccc2c(c1)nc(CCN1CCN(C)CC1)n2C | inactive |
| CC(C)CC(=O)N=C1SC2CS(=O)(=O)CC2N1CCc1ccccc1 (configuration not stated) | inactive |
| CC(NCCO)C(=O)C12CC3CC(CC(C3)C1)C2 (configuration not stated) | 36 nM (active) |
| COC(=O)Cc1nc2ccccc2[nH]1 | inactive |

| SMILES | max dye-equivalent concentration |
| --- | --- |
| Nc1cc(=O)nc(SCc2ccccc2)n1Cc1ccco1 | inactive |
| CCOC(=O)NCc1ccc2c(c1)OCO2 | inactive |
| Cc1c(NC(=O)c2coc(=O)c(Br)c2)c(=O)n(-c2ccccc2)n1C | 190 nM (active) |
| O=S(=O)(NCc1cccnc1)c1ccc(Br)s1 | inactive |
| COc1cccc(-c2nc(S(=O)(=O)c3ccccc3)c(N3CCOCC3)o2)c1 | inactive |
| CCC(C(=O)N1CCOCC1)n1c(C(=O)OC)cc2occc21 (configuration not stated) | inactive |
| Cc1nn2c3cc(N4CCOCC4)ccc3nc2c2ccccc12 | inactive |
| Cc1ccc(NC(=O)CS(=O)CC(=O)N(c2ccccc2)C(C)C(=O)NC2CCCC2)cc1 (configuration not stated) | inactive |
| CN(CC(=O)NC1CCCCC1)S(=O)(=O)c1ccc(Br)s1 | inactive |
| CCNC(=O)CN(c1ccc(C)cc1)S(=O)(=O)c1ccc(SC)cc1 | inactive |
| COc1ccccc1NC(=O)CSc1nc2sc(C)c(C)c2c(=O)n1Cc1ccco1 | inactive |
| CC(=O)OCc1cc2cc(C)ccc2[nH]c1=O | inactive |
| CC(Sc1sc(=S)sc1SC(C)C(=O)O)C(=O)O (configuration not stated) | inactive |
| COC(=O)Cn1cc(C(=O)c2cccs2)c2ccccc21 | inactive |
| CCCCC(=O)Nc1cc(C)c2c(=O)oc3ccccc3c2n1 | inactive |
| CC(C)CCNC(=O)C1CCCN(S(=O)(=O)c2ccc(F)cc2)C1 (configuration not stated) | inactive |
| O=C1CCC(C(=O)Nc2ccc(OC(F)F)cc2)N1 (configuration not stated) | 18 nM (active) |
| CN1c2ccccc2-c2nc3ccccc3n2C1c1ccco1 (configuration not stated) | 2800 nM (active) |
| COc1ccc(C(=O)CSc2nnc(COc3ccccc3)n2Cc2ccco2)cc1 | inactive |
| CCn1c(CSc2nncn2-c2ccc(OC)cc2)nc2cc(S(=O)(=O)N(C)C)ccc21 | inactive |
| CCOC(=O)CSc1nnc(CNC(=O)c2cccs2)n1-c1ccccc1 | inactive |
| COC(=O)C(C)N(C#N)c1nc(C)nc(C)n1 (configuration not stated) | inactive |
| Cc1nc(NCCN)c(C#N)c2c1COC(C)(C)C2 | 13 nM (active) |
| Cc1nc2cnc(Oc3cccc(Cl)c3)nc2n(C2CC2)c1=O | inactive |
| CCCOc1ccccc1C(=O)NCCCC(=O)O | inactive |
| CCn1nc(NC(=O)c2ccco2)c2cc3ccc(C)cc3nc21 | 64 nM (active) |
